A number with no mark means an inactive call. Inconclusive results are not listed. Where a call stands in place of a potency, no number is given. Active and inactive are the calls of the source. Unless noted, calls follow the shape of the full dose curve.
Tests used:
[1] = Nuclear factor erythroid 2-related factor 2/antioxidant responsive element (Nrf2/ARE) small molecule agonists: qHTS cell viability counter screen in human keratinocytes (AID 1919968; active = well fitted curve in the direction sought with a large enough effect in the repeat runs; an effect the other way counts as inactive or inconclusive; also: nearly all actives have a fitted effect of over 55% in size; also: potency is read from the fitted curve at half-maximal effect)
Summary of the method: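 After a 5 h attachment period, ARE-reporter keratinocytes were dosed with compounds in DMSO and then cultured 23 h at 37 C. Cell viability came from CellTiter-Fluor signal read after a further 1 h.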

[2] = Nuclear factor erythroid 2-related factor 2/antioxidant responsive element (Nrf2/ARE) small molecule agonists: luciferase reporter gene qHTS assay in human keratinocytes (AID 1919969); also: nearly all actives have a fitted effect of over 35% in size; also: potency is read from the fitted curve at half-maximal effect
[3] = target: KiSS-1 receptor (Homo sapiens) (UniProt Q969F8); experiment: Human kisspeptin (KISS1R) small molecule agonists, calcium flux assay in KISS1R-HEK293 cells (AID 1920064; active = well fitted curve in the direction sought with a large enough effect in the repeat runs; an effect the other way counts as inactive or inconclusive)
Summary of the method: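 Kinetic calcium assay, 1 s sampling over 3 min at Ex/Em 480/540, in HEK293 cells engineered with human KISS1R; compounds delivered in DMSO after 1 h dye loading.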

[4] = G protein-coupled receptor (GPCR) small molecule agonists, calcium flux assay: HEK293 wild type cell line counter screen (AID 1920065)
Summary of the method: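 Calcium-sensitive dye, loaded 1 h at 37 C into cells cultured 18 h, reports compound-evoked calcium release as fluorescence (Ex/Em 480/540), measured over 3 min. Agonist mode; 15-point titrations, triplicate.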

[5] = p53 small molecule agonists, cell-based qHTS assay with human liver microsomes (AID 1963577)
Summary of the method: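 Fluorescence of the beta-lactamase reporter in p53RE-bla cells, detected with LiveBLAzer substrate (2 h, room temperature, dark), served as the read-out after 16 h compound exposure at 37 C with human liver microsomes and NADPH, each 0.5 mg/mL final.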

[6] = p53 small molecule agonists, cell-based qHTS assay with rat liver microsomes: qHTS cell viability counter screen (AID 1963580); also: nearly all actives have a fitted effect of over 45% in size
Summary of the method: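 Intracellular ATP, by CellTiter-Glo luminescence, defines viability. HCT-116 p53RE-bla cells, 4,000 per well, were compound-treated in the presence of rat liver microsomes and NADPH for 16 h at 37 C.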

[7] = p53 small molecule agonists, cell-based qHTS assay: qHTS cell viability counter screen (AID 1963581); also: nearly all actives have a fitted effect of over 45% in size
Summary of the method: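 Following 5 h attachment, HCT-116 p53RE-bla cells took up compound for 16 h at 37 C; the reporter was read with B/G FRET substrate (2 h RT), and viability then via CellTiter-Glo ATP luminescence.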

[8] = p53 small molecule agonists, cell-based qHTS assay (AID 1963582; active = well fitted activation curve with a large enough effect in the signal ratio in the repeat runs, not every such curve was filed as active; the % refers to the signal ratio)
Summary of the method: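 In this cell-based concentration-response screen, a p53 response element drives beta-lactamase; cells received DMSO-borne compounds after 5 h culture and were incubated a further 16 h before FRET substrate development.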

[9] = target: 5-hydroxytryptamine receptor 2A (Homo sapiens) (UniProt P28223); experiment: 5-hydroxytryptamine receptor 2A (HTR2A) small molecule agonists, cell-based qHTS assay (AID 1963587); also: nearly all actives have a fitted effect of over 30% in size; also: potency is read from the fitted curve at half-maximal effect
Summary of the method: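 Kinetic calcium-flux fluorescence (2 min, 1 sec intervals) after compound addition in agonist mode. HTR2A-CHO cells were cultured 18 h, then dye-loaded 1 h at 37 C.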

[10] = target: Muscarinic acetylcholine receptor M1 (Homo sapiens) (UniProt P11229); experiment: Cholinergic receptor muscarinic 1 (CHRM1) small molecule antagonists, cell-based qHTS assay (AID 1963588); also: nearly all actives have a fitted effect of over 40% in size; also: potency is read from the fitted curve at half-maximal effect
Summary of the method: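 CHRM1-CHO calcium-flux assay, antagonist mode. Cells were seeded 18 h, dye-loaded 1 h at 37 C and given compound for 5 min at RT, then acetylcholine was added at 50nM. FDSS fluorescence was read 3 min; 15 concentrations, three runs.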

[11] = target: Muscarinic acetylcholine receptor M1 (Homo sapiens) (UniProt P11229); experiment: Cholinergic receptor muscarinic 1 (CHRM1) small molecule agonists, cell-based qHTS assay (AID 1963589); also: nearly all actives have a fitted effect of over 35% in size
Summary of the method: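 Measures agonist-induced intracellular calcium rise. Stable human CHRM1 CHO line, 1 h dye load at 37 C, compounds from DMSO, kinetic fluorescence read.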

[12] = cAMP Responsive Elements (CRE) small molecule agonists, cell-based qHTS assay (AID 1963590)
Summary of the method: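 A CRE-responsive beta-lactamase reporter in HEK 293T cells was used. Treatment ran 3 h at 37 C; detection used LiveBLAzer B/G FRET substrate for 2 h at room temperature.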

[13] = target: D(2) dopamine receptor (Homo sapiens) (UniProt P14416); experiment: Dopamine D2 receptor (DRD2) small molecule agonists, cell-based qHTS assay (AID 1963594); also: nearly all actives have a fitted effect of over 35% in size
Summary of the method: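 cAMP accumulation in DRD2-HEK293 cells measured by HTRF after 1 h detection; compounds added 10 min before NKH477 (200nM […]) forskolin-analogue stimulation, 30 min at room temperature, with Ro20-1724 present at 0.1 mM final.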

[14] = target: D(2) dopamine receptor (Homo sapiens) (UniProt P14416); experiment: Dopamine D2 receptor (DRD2) small molecule antagonists, cell-based qHTS assay (AID 1963595; active = well fitted inhibition curve with a large enough effect in the signal ratio in the repeat runs, with a control signal flat; the % refers to the signal ratio)
Summary of the method: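 In this cell-based antagonist screen, compounds act for 10 min at room temperature before a 30 min challenge with 12 nM quinpirole and 200 nM NKH477. cAMP is quantified by HTRF competition in DRD2-HEK293 cells containing 0.1 mM Ro20-1724.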

[15] = p53 small molecule agonists, cell-based qHTS assay with human liver microsomes: qHTS cell viability counter screen (AID 1963579); also: nearly all actives have a fitted effect of over 45% in size
Summary of the method: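 Cytotoxicity counter screen: p53RE-bla, 4,000 cells/well; 5 h settle, 37 C/5% CO2; cpd + HLM 0.5 mg/mL + NADPH 0.5 mg/mL (final); 16 h, 37 C; CellTiter-Glo, 30 min RT, luminescence.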

[16] = target: 5-hydroxytryptamine receptor 2A (Homo sapiens) (UniProt P28223); experiment: 5-hydroxytryptamine receptor 2A (HTR2A) small molecule antagonists, cell-based qHTS assay (AID 1963586); also: nearly all actives have a fitted effect of over 45% in size; also: potency is read from the fitted curve at half-maximal effect
Summary of the method: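 Antagonist-mode intracellular calcium assay: DOI (4 nM) added after 5 min compound pre-incubation at room temperature to dye-loaded HTR2A-CHO cells. Fluorescence followed for 3 min, sampled every second.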

[17] = cAMP Responsive Elements (CRE) small molecule antagonists, cell-based qHTS assay (AID 1963591; active = well fitted inhibition curve with a large enough effect in the signal ratio in the repeat runs, not every such curve was filed as active; the % refers to the signal ratio)
Summary of the method: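 HEK293T cells carrying a CRE-driven beta-lactamase reporter receive compound and NKH477 (0.25 uM final) for 3 h. Fluorescence from LiveBLAzer B/G FRET substrate is read after 2 h at room temperature.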

[18] = target: Beta-2 adrenergic receptor (Homo sapiens) (UniProt P07550); experiment: Adrenergic beta2 receptor (ADRB2) small molecule antagonists, cell-based qHTS assay (AID 1963592); also: nearly all actives have a fitted effect of over 50% in size; also: potency is read from the fitted curve at half-maximal effect
Summary of the method: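 Cells (CHO, stable ADRB2 overexpression) incubated 18-20hr at 37C; compounds added from DMSO; agonist mix (1nM isoproterenol, 100uM IBMX, 25uM Ro-20-1724) added; 0.5hr RT; d2-cAMP and anti-cAMP-cryptate added; 1hr RT; 665/615 nm read.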

[19] = target: Beta-2 adrenergic receptor (Homo sapiens) (UniProt P07550); experiment: Adrenergic beta2 receptor (ADRB2) small molecule agonists, cell-based qHTS assay (AID 1963593);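 also: CHO cells stably overexpressing human ADRB2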
Summary of the method: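 CHO cells stably over-expressing ADRB2 were plated overnight at 37C, then dosed with compounds plus a stimulation mix containing 100uM IBMX and 25uM Ro-20-1724 for 0.5hr at room temperature. cAMP was measured by HTRF competition, 1hr.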

[20] = p53 small molecule agonists, cell-based qHTS assay with rat liver microsomes (AID 1963578)
Summary of the method: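 Cells carrying a p53 response element–beta-lactamase reporter were plated and rested 5 h, then dosed with compound in DMSO plus rat liver microsomes and NADPH, each at 0.5 mg/mL final. After 16 h at 37 C, LiveBLAzer substrate was added for 2 h.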

Sequence of Muscarinic acetylcholine receptor M1 (Homo sapiens) (P11229 whole entry, looked up): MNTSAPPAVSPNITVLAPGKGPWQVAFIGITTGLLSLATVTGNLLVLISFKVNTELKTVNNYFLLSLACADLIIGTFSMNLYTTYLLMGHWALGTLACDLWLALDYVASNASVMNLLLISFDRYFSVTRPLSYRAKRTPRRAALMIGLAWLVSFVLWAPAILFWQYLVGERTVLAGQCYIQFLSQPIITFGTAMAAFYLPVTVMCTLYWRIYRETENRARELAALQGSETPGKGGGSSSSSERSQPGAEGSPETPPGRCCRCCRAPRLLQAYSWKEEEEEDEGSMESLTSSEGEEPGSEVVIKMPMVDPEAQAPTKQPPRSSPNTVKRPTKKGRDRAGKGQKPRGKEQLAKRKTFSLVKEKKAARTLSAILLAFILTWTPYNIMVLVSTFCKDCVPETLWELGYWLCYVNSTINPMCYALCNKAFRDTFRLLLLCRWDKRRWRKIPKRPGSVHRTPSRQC
Sequence of 5-hydroxytryptamine receptor 2A (Homo sapiens) (P28223 whole entry, looked up): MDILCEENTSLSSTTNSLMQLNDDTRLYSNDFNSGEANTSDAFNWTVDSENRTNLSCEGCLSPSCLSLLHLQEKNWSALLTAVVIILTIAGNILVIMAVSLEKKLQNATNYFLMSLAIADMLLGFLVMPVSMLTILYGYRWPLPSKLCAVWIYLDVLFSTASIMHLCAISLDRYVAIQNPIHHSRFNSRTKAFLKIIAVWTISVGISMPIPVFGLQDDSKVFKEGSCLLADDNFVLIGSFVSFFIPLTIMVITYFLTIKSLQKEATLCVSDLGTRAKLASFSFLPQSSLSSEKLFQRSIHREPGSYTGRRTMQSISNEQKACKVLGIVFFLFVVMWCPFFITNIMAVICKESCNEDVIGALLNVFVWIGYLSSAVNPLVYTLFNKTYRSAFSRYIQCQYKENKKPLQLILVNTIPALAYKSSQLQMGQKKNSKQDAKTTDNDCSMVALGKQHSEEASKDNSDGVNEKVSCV
Sequence of D(2) dopamine receptor (Homo sapiens) (P14416 whole entry, looked up): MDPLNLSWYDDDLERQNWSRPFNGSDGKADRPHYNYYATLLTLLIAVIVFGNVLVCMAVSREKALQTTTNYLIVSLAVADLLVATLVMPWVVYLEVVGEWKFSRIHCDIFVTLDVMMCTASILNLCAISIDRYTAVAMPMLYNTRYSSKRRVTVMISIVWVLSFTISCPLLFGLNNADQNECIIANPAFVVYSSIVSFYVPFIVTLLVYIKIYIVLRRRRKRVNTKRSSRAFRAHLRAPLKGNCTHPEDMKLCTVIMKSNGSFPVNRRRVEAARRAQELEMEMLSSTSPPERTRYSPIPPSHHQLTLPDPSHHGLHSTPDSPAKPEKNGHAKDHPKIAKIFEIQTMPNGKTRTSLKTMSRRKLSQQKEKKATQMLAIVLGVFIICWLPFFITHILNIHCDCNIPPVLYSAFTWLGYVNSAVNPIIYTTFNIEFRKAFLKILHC
Sequence of KiSS-1 receptor (Homo sapiens) (Q969F8 whole entry, looked up): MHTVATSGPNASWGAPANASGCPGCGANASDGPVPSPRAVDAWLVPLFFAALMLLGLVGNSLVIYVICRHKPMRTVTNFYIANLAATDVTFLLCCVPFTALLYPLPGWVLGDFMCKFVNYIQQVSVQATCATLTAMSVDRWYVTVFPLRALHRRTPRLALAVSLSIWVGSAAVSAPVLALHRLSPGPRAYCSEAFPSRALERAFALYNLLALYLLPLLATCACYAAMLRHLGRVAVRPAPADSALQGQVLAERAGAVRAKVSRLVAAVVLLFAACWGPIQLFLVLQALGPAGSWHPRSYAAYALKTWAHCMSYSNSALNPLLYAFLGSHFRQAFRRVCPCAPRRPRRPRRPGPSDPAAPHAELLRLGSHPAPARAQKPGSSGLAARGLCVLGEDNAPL
Sequence of Beta-2 adrenergic receptor (Homo sapiens) (P07550 whole entry, looked up): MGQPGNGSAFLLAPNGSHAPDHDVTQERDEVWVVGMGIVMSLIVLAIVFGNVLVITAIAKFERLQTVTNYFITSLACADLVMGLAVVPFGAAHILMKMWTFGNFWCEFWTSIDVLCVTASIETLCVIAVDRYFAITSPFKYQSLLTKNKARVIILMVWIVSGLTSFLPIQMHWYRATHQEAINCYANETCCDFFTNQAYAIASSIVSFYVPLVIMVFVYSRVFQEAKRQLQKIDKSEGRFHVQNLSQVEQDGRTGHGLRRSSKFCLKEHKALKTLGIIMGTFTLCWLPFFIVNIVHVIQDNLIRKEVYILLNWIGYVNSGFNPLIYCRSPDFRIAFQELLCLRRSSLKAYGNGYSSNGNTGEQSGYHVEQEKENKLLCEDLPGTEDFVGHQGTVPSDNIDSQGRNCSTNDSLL

| SMILES | Potency [1] | Potency [2] | Potency [3] | Potency [4] | Potency [5] | Potency [6] | Potency [7] | Potency [8] | Potency [9] | Potency [10] | Potency [11] | Potency [12] | Potency [13] | Potency [14] | Potency [15] | Potency [16] | Potency [17] | Potency [18] | Potency [19] | Potency [20] |
| --- | --- | --- | --- | --- | --- | --- | --- | --- | --- | --- | --- | --- | --- | --- | --- | --- | --- | --- | --- | --- |
| Cc1cc(O)c(C(C)C)cc1Cl | inactive | inactive | inactive | inactive | inactive | inactive | inactive | inactive | inactive | inactive | inactive | inactive | inactive | inactive | – | – | – | – | – | – |
| N#CCCNCCC#N | inactive | inactive | inactive | inactive | – | inactive | inactive | – | inactive | inactive | inactive | inactive | inactive | inactive | inactive | inactive | inactive | inactive | inactive | – |
| c1coc(Cn2cccc2)c1 | inactive | inactive | inactive | inactive | inactive | inactive | inactive | inactive | – | inactive | – | inactive | – | inactive | inactive | inactive | inactive | 30.6 µM (active) | – | – |
| CC1(C)CCC(C)(C)c2cc(C(=O)Nc3ccc(C(=O)O)cc3)ccc21 | inactive | inactive | inactive | inactive | inactive | – | – | – | – | – | inactive | – | inactive | inactive | – | – | – | inactive | – | inactive |
| [Ca+2] | inactive | inactive | inactive | inactive | – | inactive | inactive | – | inactive | inactive | inactive | – | inactive | inactive | inactive | inactive | inactive | – | inactive | – |
| COc1ccc(NC(=O)CC(C)=O)cc1 | inactive | inactive | inactive | inactive | inactive | – | – | inactive | inactive | inactive | inactive | inactive | inactive | inactive | inactive | inactive | inactive | inactive | inactive | – |
| Fc1ccccc1[C@@H](F)COC1CCC(Nc2ncnc3[nH]ncc23)CC1 (some centres not stated) | inactive | inactive | inactive | inactive | inactive | inactive | inactive | – | inactive | inactive | inactive | – | inactive | inactive | – | – | – | inactive | inactive | inactive |
| Cc1c(-c2cccnc2)c2ccccc2n1CCCCC(=O)O | inactive | inactive | inactive | inactive | – | – | – | inactive | inactive | inactive | inactive | – | inactive | – | – | inactive | – | inactive | – | inactive |
| CCCCCCCCCCCCCCCCCC[N+](C)(C)C | 61.3 µM (active) | inactive | inactive | inactive | inactive | – | – | – | 34.8 µM (active) | – | – | – | inactive | inactive | – | inactive | – | – | – | inactive |
| O=C(O)CNC(=O)CNC(=O)CNC(=O)CSC(=O)c1ccccc1 | inactive | inactive | inactive | inactive | – | inactive | inactive | – | inactive | inactive | inactive | inactive | inactive | inactive | inactive | inactive | inactive | inactive | inactive | – |
| CN(C)CCOc1ccccc1Cc1ccccc1 | inactive | inactive | inactive | inactive | – | inactive | inactive | – | inactive | 1.45 µM (active) | inactive | inactive | inactive | – | inactive | 0.326 µM (active) | inactive | 33.5 µM (active) | – | – |
| CC(=O)OCC(=O)[C@@]1(O)[C@H](OC(C)=O)C[C@H]2[C@@H]3CCC4=CC(=O)C=C[C@]4(C)[C@@]3(F)[C@@H](O)C[C@@]21C | inactive | inactive | inactive | inactive | – | – | inactive | inactive | inactive | inactive | inactive | inactive | inactive | inactive | inactive | – | inactive | inactive | inactive | inactive |
| O=C1C=CC(=O)N1c1cccc(N2C(=O)C=CC2=O)c1 | 54.5 µM (active) | 4.86 µM (active) | inactive | inactive | inactive | – | – | inactive | – | – | inactive | – | – | – | – | inactive | – | – | – | – |

Reference: PubChem BioAssay (Tox21)
